According to PubChem BioAssay:
The source made the active and inactive calls.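 The calls were made as follows, unless noted: active = z-score of at least 1.8 in each of two replicates, scored against plate mean and spread of sample wells; inactive = the rest.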

Legend:
[1] = survival rescue of mitochondrial mutant cells in low glucose, primary screen, MELAS cybrids, Rieske KO mouse fibroblasts, CellTiter-Glo (AID 1508586;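 active = mean z-score across replicates of 1.96 or higher in either the MELAS or the Rieske mutant cell line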;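 also: test concentration not given here; z relative to plate mean and SD of compound and empty wells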)
[2] = viability rescue of complex I mutant cybrids, primary screen, cell-based, galactose medium, ATP luminescence (AID 1645843); conditions: complex I mutant cybrid cells, 72 h, stronger effect = higher value;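 also: positive z means more ATP and so rescue of galactose-driven cybrid death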
[3] = MELAS cybrid survival, CellTiter-Glo 48 h, stronger effect = higher value
[4] = Rieske KO mouse fibroblast survival, CellTiter-Glo 72 h

Row | SMILES | z-score [1, 3] | z-score [1, 4] | z-score [2]
1 | CC(C)N1CCN(C(=O)c2cc(-c3ccccc3)cc(S(=O)(=O)N3CCSCC3)c2)CC1 | -0.246 (inactive) | -0.306 | 1.2 (inactive)
2 | CCN1CCCC1CNC(=O)c1nn(CCOC)c2c1CN(Cc1c(C)nc3sccn13)CC2 (stereo not drawn) | 0.286 (inactive) | -0.16 | -0.87 (inactive)
3 | CCOC(=O)c1nn(CCC(F)(F)F)c2c1CN(C(=O)c1ccco1)CC2 | -0.696 (inactive) | -0.531 | -0.32 (inactive)
4 | CC(=O)c1cccc(-c2cc3c(n(CC=C(C)C)c2=O)CCN(Cc2cnc(N(C)C)s2)C3)c1 | -0.385 (inactive) | 0.11 | 0.475 (inactive)
5 | O=C(NCc1cccc(F)c1)N[C@H]1C[C@H]2C(=O)N[C@@H](COCc3ccccc3)C(=O)N2C1 | 0.777 (inactive) | -0.345 | -0.285 (inactive)
6 | COc1cc(CN2CCc3c(c(C(=O)NCCCN4CCOCC4)nn3C)C2)cc2c1OCO2 | 0.109 (inactive) | -0.162 | -0.765 (inactive)
7 | CC1=C(CCN2CCC3(CC2)C(=O)N(C(C)C)C(=O)N3C)C(C)(C)CCC1 | -0.0598 (inactive) | -0.31 | 1.89 (inactive)
8 | C=CCn1nc(C(=O)N2CCOCC2)c2c1CCC(NCc1ccc(Cl)s1)C2 (stereo not drawn) | -0.625 (inactive) | -0.989 | 0.86 (inactive)
9 | CCCCNC(=O)[C@@H]1C[C@H](CN2CCOCC2)CN(Cc2ccc(OC)c(OC)c2)C1 | -0.184 (inactive) | 0.521 | 1.15 (inactive)
10 | COCCN1C(=O)N(C(C)C)C(=O)C12CCN(Cc1c(F)cccc1Cl)CC2 | -0.424 (inactive) | -0.375 | 2.07 (inactive)
11 | COc1cc(CN2CC(=O)N(CC3CCOCC3)CC(OCc3ccccn3)C2)cc2c1OCO2 (stereo not drawn) | -0.369 | 4.95 | -1.33 (inactive)
12 | Cn1ccnc1CN1C[C@@H](CN2CCOCC2)C[C@@H](C(=O)N2CCCC2)C1 | 0.188 (inactive) | 0.125 | -0.64 (inactive)
13 | COC(=O)c1c(NC(=O)C2CC2)c2cc(NC3CCOCC3)cnc2n1Cc1ccccc1 | -0.892 (inactive) | 0.482 | -0.845 (inactive)
14 | Cn1nc(C(=O)N2CCCCCC2)c2c1CCC(NCc1ccc(C(F)(F)F)cc1)C2 (stereo not drawn) | -0.174 (inactive) | -0.22 | 1.12 (inactive)
15 | CCOC(=O)c1nn(Cc2ccccn2)c2c1CN(Cc1ccc(NC(C)=O)s1)CC2 | -0.809 (inactive) | -0.0726 | 0.55 (inactive)
16 | COc1cccc(COC2CN(Cc3ccccn3)C(=O)CN(C(=O)c3ccc(C)s3)C2)c1 (stereo not drawn) | -0.406 (inactive) | 0.0344 | 0.91 (inactive)
17 | O=C1N[C@@H](COCc2ccccc2)C(=O)N2C[C@@H](NCc3cnn(-c4cccc(F)c4)c3)C[C@@H]12 | 1.94 (inactive) | -0.436 | -0.845 (inactive)
18 | CCCc1c(C(=O)N[C@H]2C[C@H]3C(=O)N[C@H](Cc4ccc(O)cc4)C(=O)N3C2)cnn1-c1ccccc1 | -0.275 (inactive) | -0.357 | -1.02 (inactive)
19 | O=C1N[C@@H](Cc2ccccc2)C(=O)N2CCN(C(=O)c3cccs3)C[C@H]12 | -0.168 (inactive) | -0.046 | -1.15 (inactive)
20 | Cc1ccc(C(C)CCN2CCC3(CC2)C(=O)N(C(C)C)C(=O)N3CCC(C)C)o1 (stereo not drawn) | -0.199 (inactive) | -0.496 | 0.91 (inactive)
21 | COCC(=O)Nc1c(C(=O)OC)n(C)c2ncc(NCc3cnn(C)c3C)cc12 | -0.241 (inactive) | -0.209 | -0.64 (inactive)
22 | CC1=C(C(=O)N2CC(=O)N(CC(C)C)CC(OCc3ccccc3)C2)OCCO1 (stereo not drawn) | 0.636 (inactive) | -0.606 | 0.39 (inactive)
23 | COc1ccc(/C=C/CN2CCc3c(cc(-c4cccc(-n5nc(C)cc5C)c4)c(=O)n3C)C2)cc1 | -0.672 (inactive) | -0.157 | -0.63 (inactive)
24 | Cc1onc(-c2ccccc2)c1C(=O)N1CC(=O)N(Cc2ccccc2)CC(OCC2CC2)C1 (stereo not drawn) | 0.442 (inactive) | -0.273 | -1.6 (inactive)
25 | CC(C)OCCNC1CCc2c(c(C(=O)N(C)Cc3ccccc3)nn2C)C1 (stereo not drawn) | 0.055 (inactive) | -0.804 | 0.48 (inactive)
26 | CNS(=O)(=O)c1cc(NCc2cnc(C)[nH]2)cc(C(=O)Nc2ccc3c(c2)CCC3)c1 | -0.00503 (inactive) | -0.751 | 0.02 (inactive)

Row | SMILES | z-score [1, 3] | z-score [1, 4] | z-score [2]
27 | CN1C(=O)N(Cc2ccccc2)C2(CCN(Cc3nc4ccccc4n3C)CC2)C1=O | 0.0463 (inactive) | -0.298 | -0.11 (inactive)
28 | CC(C)[C@@H]1NC(=O)[C@@H]2C[C@H](NC(=O)OCc3ccccc3)CN2C1=O | -0.138 (inactive) | -0.152 | -1.16 (inactive)
29 | COCCCN1C(=O)N(Cc2ccccc2)C(=O)C12CCN(Cc1ccc(-c3ccco3)cc1)CC2 | 0.678 (inactive) | 0.032 | -1.64 (inactive)
30 | COC1CN(C(=O)Cn2nc(-c3ccccc3)c3ccccc3c2=O)CC(=O)N(Cc2ccccc2)C1 (stereo not drawn) | -0.199 (inactive) | 0.0204 | 1.58 (inactive)
31 | CCc1nc(CNc2cc(C(=O)N[C@H](C)c3ccc(OC)cc3)cc(S(=O)(=O)N(C)C)c2)c(C)[nH]1 | -0.507 (inactive) | -0.167 | 0.08 (inactive)
32 | COCCN1C(=O)N(C2Cc3ccccc3C2)C(=O)C12CCN(Cc1cnn(C)c1C)CC2 | -0.225 (inactive) | -0.00202 | 1.21 (inactive)
33 | CNS(=O)(=O)c1cc(NCc2cc3ccccc3s2)cc(C(=O)Nc2ccc(OC)cc2)c1 | 0.562 (inactive) | 0.602 | 2.26 (inactive)
34 | Cc1ccc(S(=O)(=O)N2CCN3C(=O)[C@H](Cc4ccc(Cl)cc4)NC(=O)[C@H]3C2)cc1 | 1.43 (inactive) | -0.392 | -0.845 (inactive)
35 | COCCCNC(=O)c1nn(C)c2c1CN(C(=O)Cc1c(C)[nH]c3c(F)cccc13)CC2 | -0.326 (inactive) | -0.829 | 0.99 (inactive)
36 | COc1ccccc1C(=O)N1CCN2C(=O)[C@@H]3CSCN3C(=O)[C@H]2C1 | -0.216 (inactive) | 0.475 | -0.395 (inactive)
37 | CN(C)c1ncc(CN2CCc3c(cc(Cc4ccccc4)c(=O)n3Cc3ccc(F)cc3)C2)s1 | -0.5 (inactive) | 0.0943 | -0.525 (inactive)
38 | O=C([C@@H]1C[C@H](CN2CCOCC2)CN(Cc2ccccc2)C1)N1CCCC1 | 0.0951 (inactive) | -0.211 | -0.6 (inactive)
39 | O=C(Oc1ccccc1)N1CCN2C(=O)[C@@H]3C[C@@H](O)CN3C(=O)[C@H]2C1 | 1.95 (inactive) | -0.267 | -0.655 (inactive)
40 | O=C(NCCn1ccnc1)c1cc(NCC2CC2)cc(S(=O)(=O)N2CCCC2)c1 | -0.151 (inactive) | 0.62 | 1.69 (inactive)
41 | Cc1nc2ccccc2nc1CN1CC(=O)N(C2CCCCC2)CC(OCc2cccnc2)C1 (stereo not drawn) | -0.279 | 6.23 | -1.6 (inactive)
42 | CC(C)CNc1cc(C(=O)NC2Cc3ccccc3C2)cc(S(=O)(=O)NC(C)C)c1 | 0.0668 (inactive) | -0.0556 | -1.6 (inactive)
43 | CC(C)Cn1nc(C(=O)NCc2cccnc2)c2c1CCN(C(=O)c1scc3c1OCCO3)C2 | -0.675 | 5.2 | -1.46 (inactive)
44 | COC(=O)c1c(NC(=O)c2cccnc2)c2cc(NCc3ccc4c(c3)CCO4)cnc2n1CC(C)C | -0.55 | 3.72 | -1.61 (inactive)
45 | COc1cccc(C(=O)N2CCN3C(=O)[C@@H]4C[C@@H](O)CN4C(=O)[C@H]3C2)c1 | -0.0988 (inactive) | 0.379 | 0.555 (inactive)
46 | CCCCNC(=O)[C@@H]1C[C@H](CN2CCOCC2)CN(Cc2ccc(O)cc2)C1 | 1.06 (inactive) | -0.315 | 0.115 (inactive)
47 | COC(=O)c1c(NC(=O)c2ccco2)c2cc(NC3CCOCC3)cnc2n1C | -0.622 (inactive) | -0.251 | 0.7 (inactive)
48 | CC(C)CNC(=O)[C@@H]1C[C@H](CN2CCOCC2)CN(Cc2ccccc2)C1 | 0.428 (inactive) | 0.562 | 0.12 (inactive)
49 | Cc1ccc(CNC(=O)c2nn(C)c3c2CC(NC2CCN(Cc4ccccc4)CC2)CC3)o1 (stereo not drawn) | 0.347 (inactive) | 0.979 | -1.23 (inactive)
50 | COC(=O)c1c(NC(=O)C2CCC2)c2cc(NC3CCSCC3)cnc2n1CCc1ccccn1 | -0.0865 (inactive) | -0.308 | 1.1 (inactive)
51 | COc1ccc(CNC(=O)c2cc(NCc3nc[nH]c3C)cc(S(=O)(=O)N3CCCC3)c2)cc1 | -0.477 (inactive) | -0.812 | 0.755 (inactive)
